Results reported in PubChem BioAssay (Tox21).
Results filed as inconclusive are left out. Activity calls are given as the source filed them. Unless noted, calls come from the whole dose curve.

Tests used:
[1] = target: Peroxisome proliferator-activated receptor delta (Homo sapiens) (UniProt Q03181); experiment: qHTS assay to identify small molecule agonists of the peroxisome proliferator-activated receptor delta (PPARd) signaling pathway (AID 743212); note: % is set by controls: 0 for no effect and ±100 for the full control effect
Sequence of Peroxisome proliferator-activated receptor delta (Homo sapiens) (Q03181 whole entry, looked up): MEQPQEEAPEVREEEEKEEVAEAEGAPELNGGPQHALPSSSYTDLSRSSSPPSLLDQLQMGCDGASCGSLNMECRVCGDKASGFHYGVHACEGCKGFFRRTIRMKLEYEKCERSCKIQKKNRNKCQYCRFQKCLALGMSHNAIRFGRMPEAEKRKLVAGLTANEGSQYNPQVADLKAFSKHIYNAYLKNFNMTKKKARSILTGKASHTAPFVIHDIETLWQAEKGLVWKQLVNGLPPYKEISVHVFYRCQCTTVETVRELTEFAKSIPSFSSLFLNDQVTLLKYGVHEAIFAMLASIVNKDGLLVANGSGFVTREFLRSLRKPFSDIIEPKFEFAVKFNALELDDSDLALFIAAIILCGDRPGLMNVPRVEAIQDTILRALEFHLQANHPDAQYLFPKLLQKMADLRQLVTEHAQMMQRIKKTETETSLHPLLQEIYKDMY
Procedure, shortened: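 HEK293H PPARd-bla cells; 5 h preincubation 37 C/5% CO2; compound (DMSO) 37 C; LiveBLAzer B/G FRET substrate 2 h RT; fluorescence intensity.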

[2] = qHTS assay to identify small molecule antagonists of the peroxisome proliferator-activated receptor delta (PPARd) signaling pathway - cell viability counter screen (AID 743213; active = well fitted curve in the direction sought with a large enough effect in the repeat runs; an effect the other way counts as inactive or inconclusive; note: % is set by controls: 0 for no effect and ±100 for the full control effect; nearly all actives have a fitted effect of over 50% in size)
Procedure, shortened: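 CellTiter-Glo was added to PPARd-bla HEK293H wells following 17 h compound treatment in the presence of 300 nM L165041. Luminescence was recorded after 30 min at room temperature.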

[3] = target: Peroxisome proliferator-activated receptor delta (Homo sapiens) (UniProt Q03181); experiment: qHTS assay to identify small molecule antagonists of the peroxisome proliferator-activated receptor delta (PPARd) signaling pathway (AID 743215; active = well fitted inhibition curve with a large enough effect in the signal ratio in the repeat runs, not every such curve was filed as active; the % refers to the signal ratio;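 note: cells stimulated with agonist L165041 at 300 nM final during compound exposure; series mostly up to about 62 µM; % is set by controls: 0 for no effect and ±100 for the full control effect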)
Procedure, shortened: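 PPARd UAS-bla HEK293H cells were pre-incubated 5 h at 37 C, then given test compounds in DMSO plus agonist L165041 (300 nM final). After 17 h at 37 C, beta-lactamase FRET substrate was added; fluorescence read after 2 h at room temperature.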

[4] = qHTS assay to identify small molecule agonists of the farnesoid-X-receptor (FXR) signaling pathway - cell viability counter screen (AID 743218; active = well fitted curve in the direction sought with a large enough effect in the repeat runs; an effect the other way counts as inactive or inconclusive; note: % is set by controls: 0 for no effect and ±100 for the full control effect; nearly all actives have a fitted effect of over 45% in size)
Procedure, shortened: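 FXR-UAS-bla HEK 293T cells, plated 5 h at 37 C, were exposed to compounds for 16 h at 37 C. CellTiter-Glo was then added to the same wells as the bla readout; luminescence read after 30 min at room temperature.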

[5] = qHTS assay to identify small molecule antagonists of the farnesoid-X-receptor (FXR) signaling pathway - cell viability counter screen (AID 743221; active = well fitted cell-killing curve with a large enough effect in the repeat runs, not every such curve was filed as active; note: % is set by controls: 0 for no effect and ±100 for the full control effect; nearly all actives have a fitted effect of over 50% in size)
Procedure, shortened: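 GeneBLAzer FXR-UAS-bla HEK 293T cells, compound plus chenodeoxycholic acid (50 uM final), 16 h at 37 C. CellTiter-Glo added to the same wells after the beta-lactamase read; luminescence read after 30 min at room temperature as viability.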

[6] = target: Vitamin D3 receptor (Homo sapiens) (UniProt P11473); experiment: qHTS assay to identify small molecule agonists of the vitamin D receptor (VDR) signaling pathway (AID 743222); note: % is set by controls: 0 for no effect and ±100 for the full control effect
Sequence of Vitamin D3 receptor (Homo sapiens) (P11473 whole entry, looked up): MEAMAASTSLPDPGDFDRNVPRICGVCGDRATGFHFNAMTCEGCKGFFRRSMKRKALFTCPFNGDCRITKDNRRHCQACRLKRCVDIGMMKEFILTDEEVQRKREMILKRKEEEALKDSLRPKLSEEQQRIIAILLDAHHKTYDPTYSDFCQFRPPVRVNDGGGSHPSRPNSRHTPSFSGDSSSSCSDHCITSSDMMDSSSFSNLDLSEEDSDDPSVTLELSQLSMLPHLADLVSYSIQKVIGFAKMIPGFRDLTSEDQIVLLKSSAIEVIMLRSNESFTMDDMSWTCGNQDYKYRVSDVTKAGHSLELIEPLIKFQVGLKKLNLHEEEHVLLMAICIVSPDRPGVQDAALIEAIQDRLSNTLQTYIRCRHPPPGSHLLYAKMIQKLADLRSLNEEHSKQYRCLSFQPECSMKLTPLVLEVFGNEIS
Procedure, shortened: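 VDR-bla cells were plated 4 h at 37C/5% CO2, then exposed to compounds in DMSO for 16 h. After LiveBLAzer B/G FRET substrate addition and 2 h at room temperature, beta-lactamase reporter fluorescence was read.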

[7] = target: Vitamin D3 receptor (Homo sapiens) (UniProt P11473); experiment: qHTS assay to identify small molecule antagonists of the vitamin D receptor (VDR) signaling pathway (AID 743223; active = well fitted inhibition curve with a large enough effect in the signal ratio in the repeat runs, not every such curve was filed as active; the % refers to the signal ratio; note: % is set by controls: 0 for no effect and ±100 for the full control effect)
Procedure, shortened: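 VDR-bla cells were treated with compound plus 3 nM final 1alpha,25-dihydroxyvitamin D3 for 16 h at 37C. Beta-lactamase reporter read by B/G FRET substrate fluorescence after 2 h at room temperature. qHTS format.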

[8] = qHTS assay to identify small molecule agonists of the vitamin D receptor (VDR) signaling pathway - cell viability counter screen (AID 743224; active = well fitted curve in the direction sought with a large enough effect in the repeat runs; an effect the other way counts as inactive or inconclusive; note: series mostly up to about 63 µM; % is set by controls: 0 for no effect and ±100 for the full control effect; nearly all actives have a fitted effect of over 50% in size)
Procedure, shortened: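 VDR-bla cells were preincubated 4 h at 37C/5% CO2, then exposed to compounds for 16 h. After the 2 h room-temperature bla FRET read, CellTiter-Glo was added to the same wells and luminescence read after 30 min.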

[9] = qHTS assay to identify small molecule antagonists of the vitamin D receptor (VDR) signaling pathway - cell viability counter screen (AID 743225; active = well fitted curve in the direction sought with a large enough effect in the repeat runs; an effect the other way counts as inactive or inconclusive; note: % is set by controls: 0 for no effect and ±100 for the full control effect; nearly all actives have a fitted effect of over 50% in size)
Procedure, shortened: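 VDR-UAS-bla HEK 293T cells were plated and incubated 4 h at 37C, then dosed with compound plus 3 nM (final) 1-alpha,25-dihydroxyvitamin D3 for 16 h. After the 2 h beta-lactamase read, viability in the same wells was read as CellTiter-Glo luminescence after 30 min at room temperature.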

[10] = qHTS assay to identify small molecule agonists of the NFkB signaling pathway - cell viability counter screen (AID 1159515); note: series mostly up to about 61 µM; % is set by controls: 0 for no effect and ±100 for the full control effect; nearly all actives have a fitted effect of over 55% in size
Procedure, shortened: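 NFkB-bla ME-180 cells, 2,000/well, were plated overnight at 37 C, 5% CO2, then exposed to compounds in DMSO for 5 hr. After the bla FRET read, CellTiter-Glo was added to the same wells; luminescence was read after 30 min at room temperature.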

[11] = qHTS assay to identify small molecule agonists of the endoplasmic reticulum stress response signaling pathway (AID 1159516; active = well fitted activation curve with a large enough effect in the signal ratio in the repeat runs, not every such curve was filed as active; the % refers to the signal ratio; note: % is set by controls: 0 for no effect and ±100 for the full control effect)
Procedure, shortened: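 CellSensor ESRE-bla HeLa cells, carrying a beta-lactamase reporter driven by the ER stress response element, were plated overnight and exposed to compounds for 5 hr at 37 C. Reporter activity was read as FRET substrate fluorescence after 2 hr at room temperature.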

[12] = qHTS assay to identify small molecule agonists of the endoplasmic reticulum stress response signaling pathway - cell viability counter screen (AID 1159517)
Procedure, shortened: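 HeLa cells carrying an ESRE-driven beta-lactamase reporter receive compound for 5 hr at 37 C. Cell viability is then gauged with CellTiter-Glo by luminescence, 30 min at room temperature.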

[13] = qHTS assay to identify small molecule antagonists of the retinoid-related orphan receptor gamma (ROR-gamma) signaling pathway - cell viability counter screen (AID 1159520; active = well fitted curve in the direction sought with a large enough effect in the repeat runs; an effect the other way counts as inactive or inconclusive)
Procedure, shortened: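 Cytotoxicity was read from cellular ATP (CellTiter-Glo luminescence) after 16 hr at 37 C with 1 uM doxycycline induction. The inducer was added 2 hr after compound transfer to Tet-on ROR gamma CHO cells.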

[14] = target: Nuclear receptor ROR-gamma (Homo sapiens) (UniProt P51449); experiment: qHTS assay to identify small molecule antagonists of the retinoid-related orphan receptor gamma (ROR-gamma) signaling pathway (AID 1159521; active = well fitted curve in the direction sought with a large enough effect in the repeat runs; an effect the other way counts as inactive or inconclusive; note: nearly all actives have a fitted effect of over 50% in size; note: potency is the fitted concentration of half-maximal effect)
Procedure, shortened: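 Tet-on ROR-gamma CHO cells with ROR response element-luciferase reporter; compounds added 2 hr before 1 uM doxycycline induction, then 16 hr at 37 C. Antagonism scored as decreased ONE-Glo luminescence.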

[15] = qHTS assay to identify small molecule agonists of the AP-1 signaling pathway - cell viability counter screen (AID 1159525); note: nearly all actives have a fitted effect of over 55% in size
Procedure, shortened: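 Luminescent ATP readout (Cell Titer Glo, 30 min RT), normalised to DMSO and tetra n-octyl ammonium bromide controls. Cells were ME-180 AP-1-bla in 0.5% dialyzed FBS Opti-MEM, with a 5 h, 37 °C compound exposure.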

[16] = qHTS assay to identify small molecule agonists of the AP-1 signaling pathway (AID 1159526); note: % is set by controls: 0 for no effect and ±100 for the full control effect
[17] = target: Retinoic acid receptor RXR-alpha (Homo sapiens) (UniProt P19793); experiment: qHTS assay to identify small molecule agonists of the RXR signaling pathway (AID 1159527); note: % is set by controls: 0 for no effect and ±100 for the full control effect; nearly all actives have a fitted effect of over 35% in size
Sequence of Retinoic acid receptor RXR-alpha (Homo sapiens) (P19793 whole entry, looked up): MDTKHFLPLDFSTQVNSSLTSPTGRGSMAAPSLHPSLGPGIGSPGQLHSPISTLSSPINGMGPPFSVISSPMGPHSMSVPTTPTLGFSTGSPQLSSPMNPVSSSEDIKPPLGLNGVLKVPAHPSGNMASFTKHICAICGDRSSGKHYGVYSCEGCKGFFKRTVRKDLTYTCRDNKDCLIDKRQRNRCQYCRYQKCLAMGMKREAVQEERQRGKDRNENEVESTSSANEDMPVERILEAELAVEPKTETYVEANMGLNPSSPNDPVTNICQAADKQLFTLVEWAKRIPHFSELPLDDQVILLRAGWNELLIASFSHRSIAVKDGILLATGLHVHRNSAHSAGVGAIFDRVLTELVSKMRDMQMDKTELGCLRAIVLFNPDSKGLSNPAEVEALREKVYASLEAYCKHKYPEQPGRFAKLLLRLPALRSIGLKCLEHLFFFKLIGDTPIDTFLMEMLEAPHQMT
Procedure, shortened: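 GeneBLAzer RXR-alpha-UAS-bla HEK 293T cells in 2% charcoal-stripped FBS medium were exposed to compounds for 16 hr at 37 C in agonist mode. Beta-lactamase reporter read as 460/530 nm FRET ratio after 2 hr substrate loading.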

[18] = qHTS assay to identify small molecule agonists of the peroxisome proliferator-activated receptor delta (PPARd) signaling pathway - cell viability counter screen (AID 743211; active = well fitted curve in the direction sought with a large enough effect in the repeat runs; an effect the other way counts as inactive or inconclusive; note: % is set by controls: 0 for no effect and ±100 for the full control effect; nearly all actives have a fitted effect of over 55% in size)
Procedure, shortened: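 PPARd-bla HEK293H cells (3000/well) were pre-incubated 5 h at 37 C, then exposed to compound for 17 h at 37 C. After 2 h with LiveBLAzer substrate, CellTiter-Glo was added to the same wells; luminescence read after 30 min at room temperature.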

[19] = target: Bile acid receptor (Homo sapiens) (UniProt Q96RI1); experiment: qHTS assay to identify small molecule antagonists of the farnesoid-X-receptor (FXR) signaling pathway (AID 743217; active = well fitted inhibition curve with a large enough effect in the signal ratio in the repeat runs, not every such curve was filed as active; the % refers to the signal ratio; note: % is set by controls: 0 for no effect and ±100 for the full control effect)
Sequence of Bile acid receptor (Homo sapiens) (Q96RI1 whole entry, looked up): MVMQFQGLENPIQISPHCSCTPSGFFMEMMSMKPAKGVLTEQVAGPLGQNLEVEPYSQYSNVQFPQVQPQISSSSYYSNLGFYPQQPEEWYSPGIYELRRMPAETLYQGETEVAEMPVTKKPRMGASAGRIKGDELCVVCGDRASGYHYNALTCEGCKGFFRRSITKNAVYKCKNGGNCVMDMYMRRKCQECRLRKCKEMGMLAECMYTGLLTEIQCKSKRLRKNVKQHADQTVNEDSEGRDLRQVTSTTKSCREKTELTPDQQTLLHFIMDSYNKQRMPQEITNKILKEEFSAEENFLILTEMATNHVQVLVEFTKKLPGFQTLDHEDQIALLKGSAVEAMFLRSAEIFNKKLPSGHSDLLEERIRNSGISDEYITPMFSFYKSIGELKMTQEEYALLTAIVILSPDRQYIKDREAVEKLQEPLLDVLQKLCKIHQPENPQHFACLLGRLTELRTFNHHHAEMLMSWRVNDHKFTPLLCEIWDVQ
Procedure, shortened: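 FXR-UAS-bla HEK 293T cells pre-incubated 5 h at 37 °C, then exposed to compounds with chenodeoxycholic acid (50 uM final) for 16 h at 37 °C. Beta-lactamase reporter read by LiveBLAzer B/G FRET substrate fluorescence after 2 h at room temperature.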

[20] = target: Bile acid receptor (Homo sapiens) (UniProt Q96RI1); experiment: qHTS assay to identify small molecule agonists of the farnesoid-X-receptor (FXR) signaling pathway (AID 743220; active = well fitted activation curve with a large enough effect in the signal ratio in the repeat runs, not every such curve was filed as active; the % refers to the signal ratio; note: % is set by controls: 0 for no effect and ±100 for the full control effect)
Procedure, shortened: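 Beta-lactamase reporter under UAS control in GeneBLAzer FXR HEK 293T cells (5000/well) measured with LiveBLAzer FRET substrate after 2 h at room temperature. Compound exposure lasted 16 h at 37C.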

c1coc(CNc2ncnc3nc[nH]c23)c1
inactive: outcome [1] | outcome [2] | outcome [3] | outcome [4] | outcome [5] | outcome [6] | outcome [7] | outcome [8] | outcome [9] | outcome [10] | outcome [11] | outcome [12] | outcome [13] | Potency [14] | outcome [15] | outcome [16] | Potency [17]

CN(C)CCN(C)CCN(C)C
inactive: outcome [1] | outcome [8] | outcome [10] | outcome [11] | outcome [12] | outcome [13] | Potency [14] | outcome [15] | outcome [16] | Potency [17]

CCCCOCCOC(=O)COc1cc(Cl)c(Cl)cc1Cl
inactive: outcome [1] | outcome [2] | outcome [3] | outcome [5] | outcome [6] | outcome [7] | outcome [8] | outcome [9] | outcome [10] | outcome [11] | outcome [12] | outcome [13] | Potency [14] | outcome [15] | outcome [16] | Potency [17]

CCCCCCCCCCOc1cc2c(=O)c(C(=O)OCC)c[nH]c2cc1OCC
inactive: activity change, negative = cytotoxicity [18] 8.81% [at 5.95 µM] | ratio activity, negative = inhibition [3] 0.26% [at 6.26 µM] | viability change, negative = cytotoxic [4] 4.21% [at 5.95 µM] | activity change, negative = cytotoxicity [5] 5.04% [at 5.95 µM] | activity change, negative = cytotoxicity [8] -0.151% [at 5.95 µM] | viability change, negative = cytotoxic [9] -0.675% [at 6.95 µM] | activity, negative = cytotoxic [10] 6.37% [at 6.95 µM] | activation [11] 2.24% [at 6.95 µM] | activity change, negative = cytotoxicity [12] -7.49% [at 6.95 µM] | activity, negative = cytotoxicity [13] 2.58% [at 8.39 µM] | activity change, negative = inhibition [14] 36.6% [at 8.39 µM] | viability change, negative = cytotoxic [15] 15.6% [at 6.97 µM] | activation [16] 9.42% [at 6.97 µM] | activation [17] -0.304% [at 6.98 µM]

CC1=NN(c2cccc(S(=O)(=O)O)c2)C(=O)C1
inactive: outcome [1] | outcome [2] | outcome [5] | outcome [6] | outcome [7] | outcome [8] | outcome [10] | outcome [11] | outcome [12] | outcome [13] | Potency [14] | outcome [15] | outcome [16] | Potency [17]

CC(=O)NC(=O)c1ccccc1O
inactive: outcome [1] | outcome [2] | outcome [3] | outcome [4] | outcome [5] | outcome [8] | outcome [9] | outcome [10] | outcome [11] | outcome [12] | outcome [13] | Potency [14] | outcome [15] | outcome [16] | Potency [17]

CCCCCCCC1CCCC1=O (stereo unspecified)
inactive: outcome [1] | outcome [2] | outcome [3] | outcome [4] | outcome [8] | outcome [9] | outcome [10] | outcome [11] | outcome [12] | outcome [13] | Potency [14] | outcome [15] | outcome [16] | Potency [17]

CN1C(C)(C)CC(O)CC1(C)C
inactive: outcome [1] | outcome [2] | outcome [3] | outcome [19] | outcome [4] | outcome [20] | outcome [6] | outcome [7] | outcome [8] | outcome [10] | outcome [11] | outcome [12] | outcome [13] | Potency [14] | outcome [15] | outcome [16] | Potency [17]

CCCC(=O)O[C@]1(C(=O)CC)CC[C@H]2[C@@H]3CCC4=CC(=O)CC[C@]4(C)[C@H]3[C@@H](O)C[C@@]21C
inactive: outcome [2] | outcome [3] | outcome [4] | outcome [5] | outcome [8] | outcome [9] | outcome [10] | outcome [11] | outcome [12] | outcome [13] | outcome [15] | outcome [16] | Potency [17]
active: Potency [14] 10.6 µM
